This passage reports activity and activity, % sensitization results from PubChem BioAssay.

Tested on in one experiment: not listed separately
Kind of experiment: viability loss of caspase-8 NB7 cells with TRAIL – with/without TRAIL, luminescence panel, confirmation (AID 651596). Conditions: NB7 neuroblastoma + caspase-8, without TRAIL, NB7 Caspase-8, without TRAIL, mean of runs, at 10 µM.
Regarding `NC(=O)c1oc2ccccc2c1NC(=O)c1ccc([N+](=O)[O-])o1`, the activity was determined as 96.5%.

Turning to `CCOC(=O)c1sc(NC(=O)c2cc(-c3ccccc3C)nc3ccccc23)c(C#N)c1C`, the activity was 40.4%.

`O=C(CCl)N(C/C=C/c1ccccc1)c1ccc2c(c1)OCCO2`: the activity stood at 94%.

Regarding `CCCCCN=C(N)N/N=C/c1c[nH]c2ccc(OC)cc12`, the activity worked out at 98%.

On to `Cc1ccc(NC(=O)CSc2nc3ccc(Nc4nc(N5CCOCC5)nc(N5CCOCC5)n4)cc3s2)cc1`, for which the activity was 40.5%.

For the compound `CCCCC(O)(CCCC)C(=O)NN(C(=O)CCl)c1ccccc1`, the activity turned out to be 95.7%.

Take `CCCCCCc1cc2cc(S(=O)(=O)c3ccc(F)c(Cl)c3)c(=O)oc2cc1O`: the activity is 40%.

As for `CCCCCc1cc(=O)oc2c(C(CCN(CC)CC)c3cc(OC)c(OC)c(OC)c3)c(OC)cc(OC)c12` (centres undefined), the activity was found to be 54.7%.

Take `Cc1cc(NC(=O)c2cncc(Br)c2)ccc1NC(=O)c1cc2ccccc2o1`: the activity came to 13.3%.

The next experiment deals with Tumor necrosis factor receptor superfamily member 10B (Homo sapiens) (UniProt O14763). The experiment is described as follows: compound enhancement of TRAIL-induced cell killing – NB7 cells plus caspase-8, luminescence, panel, dose response (AID 652002). Conditions: NB7 neuroblastoma +caspase-8, TRAIL sensitization, luminescence viability, NB7+Caspase-8, with TRAIL, run 1; at 12.5 µM (top of the series).
Sequence of Tumor necrosis factor receptor superfamily member 10B (Homo sapiens) (O14763 whole entry, looked up): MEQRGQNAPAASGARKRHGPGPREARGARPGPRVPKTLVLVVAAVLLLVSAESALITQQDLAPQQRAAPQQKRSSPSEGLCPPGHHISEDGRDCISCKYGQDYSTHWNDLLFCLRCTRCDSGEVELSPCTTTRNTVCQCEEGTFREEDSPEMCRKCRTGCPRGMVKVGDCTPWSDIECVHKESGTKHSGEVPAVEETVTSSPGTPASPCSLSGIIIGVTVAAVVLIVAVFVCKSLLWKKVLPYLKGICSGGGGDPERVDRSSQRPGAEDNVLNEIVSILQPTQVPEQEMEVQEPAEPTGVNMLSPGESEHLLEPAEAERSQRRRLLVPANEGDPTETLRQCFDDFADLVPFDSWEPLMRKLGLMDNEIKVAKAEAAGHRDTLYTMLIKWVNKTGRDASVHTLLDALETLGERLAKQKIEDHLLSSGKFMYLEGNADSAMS
For `CCOC(=O)c1sc(NC(=O)c2cc(-c3ccccc3C)nc3ccccc23)c(C#N)c1C`, the activity, % sensitization stood at 16.7%.

For `Cc1ccc(NC(=O)CSc2nc3ccc(Nc4nc(N5CCOCC5)nc(N5CCOCC5)n4)cc3s2)cc1`, the activity, % sensitization is -7.95%.

Take `CCCCCCc1cc2cc(S(=O)(=O)c3ccc(F)c(Cl)c3)c(=O)oc2cc1O`: the activity, % sensitization was -8.78%.

For `CCCCCc1cc(=O)oc2c(C(CCN(CC)CC)c3cc(OC)c(OC)c(OC)c3)c(OC)cc(OC)c12` (centres undefined), the activity, % sensitization was -8.61%.

On to `Cc1cc(NC(=O)c2cncc(Br)c2)ccc1NC(=O)c1cc2ccccc2o1`, for which the activity, % sensitization was found to be 7.53%.

The next experiment has the same target. The description is as above. Conditions: NB7 neuroblastoma +caspase-8, TRAIL sensitization, luminescence viability, NB7+Caspase-8, with TRAIL, run 2; at 12.5 µM (top of the series).
Take `CCOC(=O)c1sc(NC(=O)c2cc(-c3ccccc3C)nc3ccccc23)c(C#N)c1C`: the activity, % sensitization is -4.14%.

As to `Cc1ccc(NC(=O)CSc2nc3ccc(Nc4nc(N5CCOCC5)nc(N5CCOCC5)n4)cc3s2)cc1`, the activity, % sensitization is -11.3%.

On to `CCCCCCc1cc2cc(S(=O)(=O)c3ccc(F)c(Cl)c3)c(=O)oc2cc1O`, for which the activity, % sensitization is -2.26%.

On to `CCCCCc1cc(=O)oc2c(C(CCN(CC)CC)c3cc(OC)c(OC)c(OC)c3)c(OC)cc(OC)c12` (centres undefined), for which the activity, % sensitization turned out to be 49.1%.

On to `Cc1cc(NC(=O)c2cncc(Br)c2)ccc1NC(=O)c1cc2ccccc2o1`, for which the activity, % sensitization is 53.9%.

Tested on in the next experiment: not listed separately
The description is as above. Conditions: NB7 neuroblastoma +caspase-8, no TRAIL, compound-alone cytotoxicity counter-screen, luminescence viability, NB7+Caspase-8, run 1; at 12.5 µM (top of the series) unless noted. In general terms: Counterscreens check selectivity or assay interference.
`CCOC(=O)c1sc(NC(=O)c2cc(-c3ccccc3C)nc3ccccc23)c(C#N)c1C`: the activity, % sensitization amounted to 4.11%.

As to `Cc1ccc(NC(=O)CSc2nc3ccc(Nc4nc(N5CCOCC5)nc(N5CCOCC5)n4)cc3s2)cc1`, the activity, % sensitization is -21% [at 6.25 µM].

With `CCCCCCc1cc2cc(S(=O)(=O)c3ccc(F)c(Cl)c3)c(=O)oc2cc1O`, the activity, % sensitization is -6.43%.

With `CCCCCc1cc(=O)oc2c(C(CCN(CC)CC)c3cc(OC)c(OC)c(OC)c3)c(OC)cc(OC)c12` (centres undefined), the activity, % sensitization is -1%.

As for `Cc1cc(NC(=O)c2cncc(Br)c2)ccc1NC(=O)c1cc2ccccc2o1`, the activity, % sensitization was found to be 12.3%.

Tested on in the next experiment: not listed separately
The experiment is described as above. Conditions: NB7 neuroblastoma +caspase-8, no TRAIL, compound-alone cytotoxicity counter-screen, luminescence viability, NB7+Caspase-8, run 2; at 12.5 µM (top of the series) unless noted.
As to `CCOC(=O)c1sc(NC(=O)c2cc(-c3ccccc3C)nc3ccccc23)c(C#N)c1C`, the activity, % sensitization was -11.3%.

Consider `Cc1ccc(NC(=O)CSc2nc3ccc(Nc4nc(N5CCOCC5)nc(N5CCOCC5)n4)cc3s2)cc1`, for which the activity, % sensitization was -31.8%.

Take `CCCCCCc1cc2cc(S(=O)(=O)c3ccc(F)c(Cl)c3)c(=O)oc2cc1O`: the activity, % sensitization is -24.8%.

With `CCCCCc1cc(=O)oc2c(C(CCN(CC)CC)c3cc(OC)c(OC)c(OC)c3)c(OC)cc(OC)c12` (centres undefined), the activity, % sensitization was determined as 3.69%.

Take `Cc1cc(NC(=O)c2cncc(Br)c2)ccc1NC(=O)c1cc2ccccc2o1`: the activity, % sensitization is 28.1%.
